The source of these data is PubChem BioAssay (NCI).

A short description of assay [1]: NCI Yeast Anticancer Drug Screen. Data for the rad50 strain (AID 155).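 Note: 0% = growth of vehicle-only cultures of the same strain.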 Particulars: S. cerevisiae rad50 strain growth inhibition, hits give high values. The method, boiled down:
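Inhibition values express reduced yeast growth in compound-treated cultures relative to vehicle-treated controls.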

Assay [2] in a line: NCI Yeast Anticancer Drug Screen. Data for the mec2-1 strain (AID 157). The settings on record: S. cerevisiae mec2-1 strain, hits give high values. The method, boiled down:
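Readout is yeast growth inhibition, normalised to vehicle-treated controls, in the mec2-1 strain exposed to compound.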

Assay [3] can be described thus: NCI Yeast Anticancer Drug Screen. Data for the sgs1 mgt1 strain (AID 161).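 Note: 0% = growth of cultures given vehicle only.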 The settings on record: S. cerevisiae sgs1 mgt1 strain, hits give high values. The method, boiled down: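 Percent growth inhibition was derived by comparing compound-exposed mutant yeast with vehicle-exposed cultures. The strain carries alterations in DNA damage repair.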
Assay [4] in a line: NCI Yeast Anticancer Drug Screen. Data for the cln2 rad14 strain (AID 165).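 Note: 0% = growth equal to vehicle treated cultures.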 Particulars: S. cerevisiae cln2 rad14 strain, hits give high values. The essentials: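 Relative to vehicle controls, growth inhibition of compound-treated cln2 rad14 yeast was recorded.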
Assay [5] in a line: NCI Yeast Anticancer Drug Screen. Data for the bub3 strain (AID 167). The settings on record: S. cerevisiae bub3 mutant strain, hits give high values. The essentials:
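Steps: expose the mutant yeast strain to compound; grow alongside vehicle-treated cultures; measure growth; express inhibition against the vehicle cultures.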

Assay [6] in a line: NCI Yeast Anticancer Drug Screen. Data for the mlh1 rad18 strain (AID 175). Particulars: S. cerevisiae mlh1 rad18 strain growth inhibition, hits give high values. The essentials:
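Test agents were incubated with a yeast strain of defined genotype (DNA damage repair defect). Inhibition of growth was derived by comparison with vehicle-exposed cultures.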

The mark [7] stands for this setting: at 5.0 µM (retest, dose inferred, filed as 0.5).
Setting [8] is: at 50.0 µM (retest, dose inferred, filed as 5.0).

Compounds without any hit were thinned out: in the full panel of roughly 79,000, 15% have a hit. A number with no mark means an inactive call. Activity calls are given as the source filed them. Cut-off read from the data, not from the text of the source: active = growth inhibition above about 70%; inactive = the rest.

As to `COc1ccc2c(ccc[n+]2CC(=O)c2ccc(-c3ccccc3)cc2)c1`, the growth inhibition in assay [1] (setting [7]) is -24%; in assay [1] (setting [8]) it was 5%; in assay [1] (at 50.0 µM), 13.1%; in assay [2] (setting [7]) it was -5%; in assay [2] (setting [8]), -1%; in assay [2] (at 50.0 µM), 14.8%. Besides, the growth inhibition in assay [3] (setting [7]) is -20%; in assay [3] (setting [8]), 24%; in assay [3] (at 50.0 µM), 2.75%; in assay [4] (setting [7]) it was -2%; in assay [4] (setting [8]) it was 5%; in assay [4] (at 50.0 µM), -12.8%. Also, the growth inhibition in assay [5] (setting [7]) was 3%; in assay [5] (setting [8]) it was 8%; in assay [5] (at 50.0 µM), -2.75%; in assay [6] (setting [7]), -3%; in assay [6] (setting [8]), 12%; in assay [6] (at 50.0 µM) it was 40%.

`OCC(c1ccccc1)c1ccccc1`: the growth inhibition in assay [1] (setting [7]) is 24%; in assay [1] (setting [8]), 42%; in assay [1] (at 50.0 µM), 77.8% (active); in assay [2] (setting [7]) it was 2%; in assay [2] (setting [8]), 6%; in assay [2] (at 50.0 µM), 54.5%. Further, the growth inhibition was 41% in assay [3] (setting [7]); 34% in assay [3] (setting [8]); 76.5% (active) in assay [3] (at 50.0 µM); 2% in assay [4] (setting [7]); 9% in assay [4] (setting [8]); -14.2% in assay [4] (at 50.0 µM). The growth inhibition in assay [5] (setting [7]) was 39%; in assay [5] (setting [8]), 43%; in assay [5] (at 50.0 µM) it was 18%; in assay [6] (setting [7]), 11%; in assay [6] (setting [8]), 22%; in assay [6] (at 50.0 µM), 80.2% (active).

With `CC(=O)OCC1OC(OC2CCCc3c(O)c4c(c(O)c32)C(=O)c2ccccc2C4=O)C(OC(C)=O)C(OC(C)=O)C1OC(C)=O` (centres undefined), the growth inhibition in assay [1] (setting [7]) is 32%; in assay [1] (setting [8]), 96% (active); in assay [1] (at 50.0 µM) it was 97.6% (active); in assay [2] (setting [7]) it was -8%; in assay [2] (setting [8]), 98% (active); in assay [2] (at 50.0 µM), 99.5% (active). For the same compound, the growth inhibition in assay [3] (setting [7]) was 16%; in assay [3] (setting [8]) it was 98% (active); in assay [3] (at 50.0 µM) it was 98.8% (active); in assay [4] (setting [7]), 2%; in assay [4] (setting [8]), 96% (active); in assay [4] (at 50.0 µM) it was 28.9%. The growth inhibition is 16% in assay [5] (setting [7]); 98% (active) in assay [5] (setting [8]); 99.2% (active) in assay [5] (at 50.0 µM); 19% in assay [6] (setting [7]); 97% (active) in assay [6] (setting [8]); 82.1% (active) in assay [6] (at 50.0 µM).

As for `COc1cc(OC)c(OC)cc1/C=C\c1nccc2ccccc12`, the growth inhibition in assay [1] (setting [7]) was 1%; in assay [1] (setting [8]), 51%; in assay [1] (at 50.0 µM), 92.9% (active); in assay [2] (setting [7]) it was -3%; in assay [2] (setting [8]), 12%; in assay [2] (at 50.0 µM) it was 92.5% (active). For the same compound, the growth inhibition was -4% in assay [3] (setting [7]); 23% in assay [3] (setting [8]); 93.7% (active) in assay [3] (at 50.0 µM); 4% in assay [4] (setting [7]); 0% in assay [4] (setting [8]); 65.4% in assay [4] (at 50.0 µM). Further, the growth inhibition in assay [5] (setting [7]) was -6%; in assay [5] (setting [8]), -6%; in assay [5] (at 50.0 µM), 91.3% (active); in assay [6] (setting [7]), -3%; in assay [6] (setting [8]), 12%; in assay [6] (at 50.0 µM), 94.2% (active).

Consider `CC1(C)CCC(C)(C)c2cc(C(=O)Nc3ccc(C(=O)O)cc3)ccc21`, for which the growth inhibition in assay [1] (setting [7]) was 21%; in assay [1] (setting [8]) it was 99% (active); in assay [1] (at 50.0 µM), -12.2%; in assay [2] (setting [7]), 22%; in assay [2] (setting [8]), 96% (active); in assay [2] (at 50.0 µM), -18.1%. Further, the growth inhibition in assay [3] (setting [7]) is 20%; in assay [3] (setting [8]), 99% (active); in assay [3] (at 50.0 µM), 0.8%; in assay [4] (setting [7]), 36%; in assay [4] (setting [8]), 97% (active); in assay [4] (at 50.0 µM), -8.75%. In addition, the growth inhibition was 13% in assay [5] (setting [7]); 98% (active) in assay [5] (setting [8]); 4% in assay [5] (at 50.0 µM); 34% in assay [6] (setting [7]); 97% (active) in assay [6] (setting [8]); 5.75% in assay [6] (at 50.0 µM).

Turning to `O=C1NC(=O)C(Cc2ccccc2)(Cc2ccccc2)S1`, the growth inhibition in assay [1] (setting [7]) is 5%; in assay [1] (setting [8]) it was 98% (active); in assay [1] (at 50.0 µM), 99.2% (active); in assay [2] (setting [7]) it was 10%; in assay [2] (setting [8]) it was 99% (active); in assay [2] (at 50.0 µM), 99.4% (active). Also, the growth inhibition is -16% in assay [3] (setting [7]); 98% (active) in assay [3] (setting [8]); 99.3% (active) in assay [3] (at 50.0 µM); 21% in assay [4] (setting [7]); 99% (active) in assay [4] (setting [8]); 99.2% (active) in assay [4] (at 50.0 µM). The growth inhibition in assay [5] (setting [7]) was 17%; in assay [5] (setting [8]), 99% (active); in assay [5] (at 50.0 µM), 99.5% (active); in assay [6] (setting [7]), 6%; in assay [6] (setting [8]), 99% (active); in assay [6] (at 50.0 µM), 99.2% (active).

For the compound `O=Nc1c(NO)c2ccccc2c2ccccc12`, the growth inhibition in assay [1] (setting [7]) was 5%; in assay [1] (setting [8]), 96% (active); in assay [1] (at 50.0 µM) it was 99.1% (active); in assay [2] (setting [7]), -2%; in assay [2] (setting [8]) it was 91% (active); in assay [2] (at 50.0 µM), 96.2% (active). For the same compound, the growth inhibition in assay [3] (setting [7]) was -8%; in assay [3] (setting [8]), 93% (active); in assay [3] (at 50.0 µM) it was 97.8% (active); in assay [4] (setting [7]) it was 2%; in assay [4] (setting [8]) it was 82% (active); in assay [4] (at 50.0 µM), 85.8% (active). The growth inhibition is -9% in assay [5] (setting [7]); 95% (active) in assay [5] (setting [8]); 98.2% (active) in assay [5] (at 50.0 µM); 20% in assay [6] (setting [7]); 95% (active) in assay [6] (setting [8]); 98.2% (active) in assay [6] (at 50.0 µM).

For the compound `CCOC(=O)c1sc(N/N=C2\NC(=O)/C(=C/c3ccc([N+](=O)[O-])cc3)S2)nc1C`, the growth inhibition is 13% in assay [1] (setting [7]); 74% (active) in assay [1] (setting [8]); 92.8% (active) in assay [1] (at 50.0 µM); 10% in assay [2] (setting [7]); 90% (active) in assay [2] (setting [8]); 73.9% (active) in assay [2] (at 50.0 µM). Also, the growth inhibition is 12% in assay [3] (setting [7]); 92% (active) in assay [3] (setting [8]); 97.7% (active) in assay [3] (at 50.0 µM); -4% in assay [4] (setting [7]); 87% (active) in assay [4] (setting [8]); 87.1% (active) in assay [4] (at 50.0 µM). Also, the growth inhibition is -26% in assay [5] (setting [7]); 92% (active) in assay [5] (setting [8]); 95.3% (active) in assay [5] (at 50.0 µM); 22% in assay [6] (setting [7]); 92% (active) in assay [6] (setting [8]); 96.2% (active) in assay [6] (at 50.0 µM).
